Test results from PubChem BioAssay (Tox21).
Records with an inconclusive call do not appear. Calls of active or inactive are those of the source. Unless noted, calls follow the shape of the dose curve; as a rule, active = well fitted curve in the direction sought with a large enough effect in the repeat runs; inconclusive = weak or mixed curves; inactive = no such curve, though single readings can be large; an effect the other way counts as inactive or inconclusive.

Experiments:
[1] = target: Nuclear receptor subfamily 1 group I member 3 (Homo sapiens) (UniProt Q14994); assay: qHTS assay to identify small molecule agonists of the constitutive androstane receptor (CAR) signaling pathway (AID 1224839);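 also: HepG2 cells stably carrying human CAR and a CYP2B6 luciferase reporter; series mostly up to about 92 µM; nearly all actives have a fitted effect of over 15% in size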
Chain of Nuclear receptor subfamily 1 group I member 3 (Homo sapiens) (Q14994 whole entry, looked up): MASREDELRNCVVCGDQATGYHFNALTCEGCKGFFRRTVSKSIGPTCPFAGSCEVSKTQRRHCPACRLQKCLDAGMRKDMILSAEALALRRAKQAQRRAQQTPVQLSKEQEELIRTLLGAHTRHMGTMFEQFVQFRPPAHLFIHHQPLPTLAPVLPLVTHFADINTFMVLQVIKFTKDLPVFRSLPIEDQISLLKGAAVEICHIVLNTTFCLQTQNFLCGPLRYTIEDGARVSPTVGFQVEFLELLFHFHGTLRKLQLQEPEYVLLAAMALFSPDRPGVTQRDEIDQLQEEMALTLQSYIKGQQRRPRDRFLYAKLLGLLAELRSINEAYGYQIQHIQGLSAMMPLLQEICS
Method in brief: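 Luminescent ONE-Glo read-out after 24 hr, 37 C exposure of double-stable HepG2-CYP2B6-hCAR reporter cells to a 15-point compound series, in the presence of 0.75 uM PK11195 (final).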

[2] = qHTS assay to identify small molecule agonists of the hypoxia (HIF-1) signaling pathway - cell viability counter screen (AID 1224844; calls by dose curve; also: nearly all actives have a fitted effect of over 50% in size)
Method in brief: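 Luminescent ATP content (CellTiter-Glo, 30 min, room temperature) served as the viability measure in HRE-bla ME-180 cells exposed to compounds for 17 hrs in low-serum medium (0.5% dialyzed FBS).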

[3] = qHTS assay to identify small molecule agonists of H2AX (AID 1224845; active = well fitted activation curve with a large enough effect in the signal ratio in the repeat runs, not every such curve was filed as active; the % refers to the signal ratio)
Method in brief: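 Wild-type CHO-K1 cells plated overnight, then exposed 3 hr at 37C to compounds at 15 concentrations (0.76% DMSO). Lysed, then HTRF anti-pH2AX(S139)-cryptate/anti-H2AX-d2 detection after 24 hr at room temperature; emissions 665 and 620 nm.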

[4] = qHTS assay to identify small molecule agonists of the hypoxia (HIF-1) signaling pathway (AID 1224846; active = well fitted activation curve with a large enough effect in the signal ratio in the repeat runs, not every such curve was filed as active; the % refers to the signal ratio)
Method in brief: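 Measured by blue/green FRET after loading CCF4-AM: beta-lactamase expressed from a hypoxia response element in ME-180 cells. Test agents were delivered in DMSO and left 17 hrs; cells had been plated 5 hrs earlier in low-serum (0.5% dialyzed FBS) medium.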

[5] = qHTS assay to identify small molecule agonists of H2AX - cell viability counter screen (AID 1224847; calls by dose curve; also: top concentration of the series differs between compounds; nearly all actives have a fitted effect of over 30% in size)
Method in brief: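 Counter-screen for viability: CellTiter-Glo ATP luminescence read after 3 h compound treatment (15-point titration, 0.76% DMSO final) of CHO-K1 cells at 37C, with 30 min room-temperature reagent incubation.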

[6] = qHTS RealTime-Glo MT Cell Viability Assay in HepG2 cells - 24 hour (AID 1224867); also: nearly all actives have a fitted effect of over 50% in size
Method in brief: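 Tox21 10K library screened in qHTS format on HepG2 cells carrying RealTime-Glo reagents. Compounds were added after a 5 h preincubation, and the luminescent signal from continuous culture was measured repeatedly during 40 h treatment.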

[7] = A CellTox Green Cytotoxicity Assay to monitor cytotoxicity in HEK293 cells - 0 hour (AID 1224869); also: nearly all actives have a fitted effect of over 50% in size
Method in brief: (§1)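 Each value comes from one timepoint of a single continuous run in which HEK293 cells with CellTox Green were exposed to compound for up to 40 h at 37 C, dye fluorescence rising with cell death.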

[8] = qHTS RealTime-Glo MT Cell Viability Assay in HepG2 cells - 40 hour (AID 1224870); also: nearly all actives have a fitted effect of over 50% in size
Method in brief: (§2)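 HepG2 cells mixed with RealTime-Glo MT reagents (NanoLuc plus cell-permeant prosubstrate) were seeded at 600 cells/well, incubated 5 h at 37 C/5% CO2, then pinned with compounds in DMSO; nonlytic luminescence tracked viability during 40 h treatment.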

[9] = A CellTox Green Cytotoxicity Assay to monitor cytotoxicity in HEK293 cells - 40 hour (AID 1224871); also: nearly all actives have a fitted effect of over 45% in size
Method in brief: as §1

[10] = qHTS RealTime-Glo MT Cell Viability Assay in HEK293 cells - 16 hour (AID 1224872); also: nearly all actives have a fitted effect of over 50% in size; also: potency is read from the fitted curve at half-maximal effect; as to activity change, negative = cytotoxicity: top concentration of the series differs between compounds
Method in brief: (§3)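 Luminescence generated by NanoLuc from substrate produced by living HEK293 cells served as the viability signal. Each value reflects the reading at its stated time point during continuous 40 h compound exposure at 37 C.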

[11] = qHTS RealTime-Glo MT Cell Viability Assay in HEK293 cells - 40 hour (AID 1224874); settings: RealTime-Glo luminescence; max response: hits give low values; also: nearly all actives have a fitted effect of over 50% in size
Method in brief: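 qHTS format; HEK293 cells with NanoLuc/prosubstrate reagent, 37 C/5% CO2 for 5 h pre-dosing; compounds 23 nL in DMSO; luminescence at each time point reflects viable cells.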

[12] = A CellTox Green Cytotoxicity Assay to monitor cytotoxicity in HEK293 cells - 24 hour (AID 1224875); also: series mostly up to about 77 µM; nearly all actives have a fitted effect of over 45% in size
Method in brief: as §1

[13] = qHTS assay to identify small molecule antagonists of the estrogen related receptor signaling pathway with the pleiotropic PPARgamma coactivator (PGC) from Tox21 10K library - cell viability counter screen (AID 1224840; active = well fitted cell-killing curve with a large enough effect in the repeat runs, not every such curve was filed as active; also: nearly all actives have a fitted effect of over 40% in size)
Method in brief: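 Compounds in DMSO, alongside positive and negative controls, were pinned onto PGC/ERR cells (2,000 per well). Exposure lasted 17.5 hours at 37 C, followed by a 30-minute CellTiter-Fluor incubation and fluorescence reading.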

[14] = qHTS RealTime-Glo MT Cell Viability Assay in HepG2 cells - 8 hour (AID 1224873); also: nearly all actives have a fitted effect of over 55% in size
Method in brief: as §2

[15] = qHTS RealTime-Glo MT Cell Viability Assay in HEK293 cells - 32 hour (AID 1224868)
Method in brief: as §3
% is scaled to controls: 0 for no effect and ±100 for the full control effect.

Nc1c(NC/C=C\COc2cc(CN3CCCCC3)ccn2)c(=O)c1=O
inactive: activation [1] 4% [at 19 µM] | activity change, negative = cytotoxicity [2] 1.18% [at 15.8 µM] | activation (H2AX phosphorylation) [3] -1.81% [at 31.6 µM] | activation [4] 0.659% [at 15.8 µM] | activity change, negative = cytotoxicity [5] 2.48% [at 31.6 µM] | activity change, negative = cytotoxicity [6] 1.59% [at 15.8 µM] | cytotoxicity [7] -1.89% [at 15.8 µM] | activity change, negative = cytotoxic [8] 1.19% [at 15.8 µM] | cytotoxicity increase [9] 6.78% [at 15.8 µM] | activity change, negative = cytotoxicity [10] 2.61% [at 15.8 µM] | max response [11] -0.39% | activity change [12] 3.31% [at 15.8 µM, hits give high values]

CCCCOC(=O)[C@@H](C)Oc1ccc(Oc2ccc(C(F)(F)F)cn2)cc1
inactive: Potency [1] | outcome [13] | outcome [2] | outcome [3] | outcome [4] | outcome [6] | Potency [7] | outcome [8] | Potency [9] | outcome [14] | Potency [12]
active: Potency [10] 31.1 µM

Cc1ccc2c(c1)c1c3n2CCNC3CCC1 (configuration not stated)
inactive: Potency [1] | outcome [13] | outcome [2] | outcome [3] | Potency [5] | outcome [6] | Potency [15] | outcome [8] | Potency [9] | Potency [10] | outcome [14] | max response [11] 0.813% | Potency [12]

CCC(=O)OCCC(C)CCC=C(C)C (configuration not stated)
inactive: Potency [1] | outcome [2] | outcome [3] | outcome [4] | Potency [7] | outcome [8] | Potency [9] | outcome [14] | max response [11] -5.38% | Potency [12]
